Bioassay records deposited in PubChem BioAssay by National Center for Advancing Translational Sciences (NCATS).
Hits are enriched below; roughly 4.6% of the tested compounds scored in any of these assays.
VACV Venus inh: qHTS for Stage-Specific Inhibitors of Vaccinia Orthopoxvirus: Venus Reporter Primary qHTS | Vaccinia virus Venus reporter expression, fluorescence | Potency, µM (top dose mostly 36.5 µM), without a hit: at the highest dose activity change, negative = inhibition, usual class: inhibitors | actives 0.46% (n = 330,000); calls by dose curve; tested in A549 cells; note: nearly all actives have a fitted effect of over 30% in size
HCV inh: qHTS Assay for Inhibitors of Hepatitis C Virus (HCV). Huh7.5.1 HCVcc-Cre infection, luciferase reporter, 44 h. actives 3.4% (n = 340,000). Potency, µM (titrated, usually from 41.8 µM), for inactives: top-dose activity change, negative = inhibition, actives largely listed as inhibitors. AID 651820, 2012; active = well fitted inhibition curve with a large enough effect; inconclusive = small, poorly fitted or top-dose-only effect, or another doubt; inactive = no such curve, though single readings can be large or run the other way
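Cells (1,000/well) were plated 4 h before compound, then infected with HCVcc-Cre virus (~0.5 moi). After 44 h further culture, infection was read as luciferase luminescence following a 15 min substrate incubation at room temperature.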
Lassa entry inh: qHTS for Inhibitors of binding or entry into cells for Lassa Virus. Lassa virus pseudotype entry inhibition, cell reporter. Potency, µM (titrated, usually from 37.9 µM), without a hit: top-dose activity change, negative = inhibition, usual class: inhibitors. actives 1.2% (n = 300,000); calls by dose curve; tested in HEK293 cells; note: nearly all actives have a fitted effect of over 50% in size
Marburg entry inh: qHTS for inhibitors of binding or entry into cells for Marburg Virus | actives 1.8% (n = 300,000) | Potency, µM (highest dose often 37.8 µM), inactives show at the top dose activity change, negative = inhibition, hits mostly inhibitors | Marburg virus pseudotyped entry inhibition, cell reporter; calls by dose curve; tested in HEK293 cells
VACV mCherry inh: qHTS for Stage-Specific Inhibitors of Vaccinia Orthopoxvirus: mCherry Reporter Primary qHTS | Potency, µM (highest dose often 36.5 µM), inactives show top-dose activity change, negative = inhibition, most hits filed as inhibitors | Vaccinia virus mCherry reporter infection, fluorescence | actives 0.63% (n = 310,000) | AID 720579, 2013; calls by dose curve; tested in A549 cells; note: nearly all actives have a fitted effect of over 35% in size
* = called active by the depositor; i = inactive; ? = inconclusive; . = no result shown; ! = a repeat was not active; [ ] = dose if it differs, or a comment. % is set by controls: 0 for no effect and ±100 for the full control effect; potency is the fitted concentration of half-maximal effect.

SMILES	VACV Venus inh	HCV inh	Lassa entry inh	Marburg entry inh	VACV mCherry inh
CCOc1cc(N2CCOCC2)c(OCC)cc1NC(=O)COC(=O)c1ccccc1C	-6%	-32%	?	?	i
Cc1ccccc1CN(C)CCS(=O)(=O)c1cc(Cl)ccc1Cl	?	-15%	14%[46.1 µM]	-25%[46.1 µM]	5µM*
CCOC(=O)c1cc(-c2ccc(F)cc2)n(CCC(=O)Nc2cc(OC)cc(OC)c2)c1C	-19%	.	-8%[46.1 µM]	.	-4%
COc1cc(NC(N)=S)c(OC)cc1Cl	-1%	-17%	-25%[46.1 µM]	6%[46.1 µM]	-12%
O=C(NN1C(=O)NC2(CCCCC2)C1=O)c1ccc(-c2ccc(Cl)cc2)o1	?	11µM*	-8%	13%	-22%
FC(F)Sc1ccc(NC(=S)NCC2CCCCC2)cc1	.	32µM*	-26%	-26%	.
COC[C@@H](O)[C@H]1OCc2ccccc2[C@@H]1C=Cc1ccccc1	.	.	.	-37%[14.2 µM]	.
COc1ccc(C2c3c(n(C)c4ccccc34)C(=O)N2CC(=O)Nc2ccc(Cl)cc2)cc1 (stereo not drawn)	-9%	.	-5%[46.1 µM]	.	0%
N#CC1=C(N)Oc2cc(N)ccc2C1c1cccnc1 (stereo not drawn)	-26%	-12%	-1%	16µM*	-19%
COc1ccc(N2CC(C(=O)Nc3ccccc3N3CCCC3)CC2=O)c(OC)c1 (stereo not drawn)	?	8.9µM*	0%	?	?
Cn1c(=O)c2c(nc(N3CCNCC3)n2Cc2ccccc2Cl)n(C)c1=O	4%	8%	-5%	17%[46.1 µM]	i
Cc1csc(NC(=O)/C=C/c2ccc3c(c2)OCO3)n1	-26%	?	?	4.5µM*	-13%
CCOC(=O)c1c(C)nc2sc(C(N)=O)c(N)c2c1-c1ccc(OC)cc1	?	?	-3%	?	-2%
CC(Oc1ccccc1)C(=O)Nc1nc(-c2ccncc2)cs1 (stereo not drawn)	.	3%	.	.	.
CCOC(=O)C1=C(CNCc2ccc(C)cc2)NC(=O)NC1c1ccc(OC)cc1 (stereo not drawn)	?	?	?	5µM*	.
COCC(=O)OC1CCn2c1nc1c2C(=O)C(C)=C(NC(C)=O)C1=O (stereo not drawn)	?	14µM*	3.2µM*	?	?
COc1ccc2c(c1)CCc1cnc(-n3ncc(C(=O)NCC(C)(C)CN(C)C)c3C)nc1-2	-27%	.	.	.	?
NC(=O)c1ccc(N2CCN(c3ccccc3O)CC2)c([N+](=O)[O-])c1	-4%	-10%	-16%	?	-4%
NS(=O)(=O)c1ccc(NC(=O)/C=C/c2cccc(Cl)c2)cc1	.	11µM*	1%	-6%	.
COc1ccc(N2CCN(C(=O)c3cc(S(=O)(=O)N4CCC(C)CC4)cn3C)CC2)cc1	-23%	.	1%[46.1 µM]	.	-19%
O=C(CN1CCCCC1)NC(=O)NC1CCCC1	-2%	12%	1%	?	4%
O=C(Cn1c(=O)c2cccn2c2ccc(F)cc21)Nc1cccc(F)c1	-5%	.	1%[46.1 µM]	.	-3%
Cc1ccc2occ(CN3CCOc4ccc(C(C)(O)COc5ccccc5)cc4C3)c(=O)c2c1 (stereo not drawn)	3%	.	.	.	-20%
O=C1NC(=S)S/C1=C/c1ccc(N2CCOCC2)o1	i	?	-10%	?	i
O=C(NCCc1cnc[nH]1)c1cccs1	.	15%	.	.	.
SMILES	VACV Venus inh	HCV inh	Lassa entry inh	Marburg entry inh	VACV mCherry inh
CSc1nc(C2CC2)cc(-c2cccs2)c1C#N	-28%	11µM*	3%	10%	-18%
CC1=C(C(=O)OCc2ccccc2)C(c2cccc(Br)c2)NC(=O)N1 (stereo not drawn)	.	-18%	.	.	.
CCOC(=O)N(C)c1ccc(C(O)(C(=O)OC)C(F)(F)F)cc1 (stereo not drawn)	-13%	-3%	-19%	11%	.
Cc1nn(-c2ccccc2)c(Cl)c1C(=O)OCC(=O)NCCc1ccccc1	-7%	?	?	11µM*	-4%
CC1Cc2ccccc2N1S(=O)(=O)c1cccc(C(=O)NCc2ccco2)c1 (stereo not drawn)	-13%	?	10µM*	?	-11%
Cc1ccc(NC(=O)Nc2cccc([N+](=O)[O-])c2)cc1F	?	11µM*	?	?	?
CC(O)CNCCCOc1ccc(Cl)cc1C(C)(C)C (stereo not drawn)	-18%	11µM*	-15%	?	-18%
O=C(Nc1cccc(S(=O)(=O)N2CCCC2)c1)c1ccc2c(c1)OCO2	-9%	-7%	-9%	0%	-10%
CC(C)(C)c1ccc(C(=O)C[n+]2ccccc2Cl)cc1	-12%	.	.	.	-16%
